From PubChem BioAssay
Hits are enriched below; roughly 1.8% of the tested compounds scored in any of these assays.
UBC13 inh – inhibitors of human UBC13 polyubiquitin chain formation | P61088 | TR-FRET | inhibition, % at 20 µM | 330,000 compounds, 0.47% hits; in the data active = inhibition above about 45%, passing the limit was not always enough
Target sequence (P61088 whole entry, looked up): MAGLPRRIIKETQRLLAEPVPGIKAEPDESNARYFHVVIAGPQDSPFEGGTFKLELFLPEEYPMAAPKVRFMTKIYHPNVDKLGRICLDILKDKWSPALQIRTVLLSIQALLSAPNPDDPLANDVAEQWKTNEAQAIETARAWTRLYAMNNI
Neddyl block – cullin neddylation inhibition | P61081+Q13564 | TR-FRET cullin neddylation, biochemical | calls only at 25 µM | 360,000 compounds, 0.58% hits | AID 651699; in the data active = inhibition above about 36%
UHRF1 binding – human UHRF1 methylated DNA binding inhibitors; Q96T88; UHRF1 binding to methylated oligo, TR-FRET; inhibition, % at 4.4 µM; 370,000 compounds, 0.75% hits; in the data active = inhibition above about 21%;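 also: UHRF1 SRA domain binding a hemimethylated CpG hairpin DNA probe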
MBD2 DNA inh – MBD2-methylated oligo binding inhibition | AID 686964 | 370,000 compounds, 0.31% hits | TR-FRET, MBD2 binding to methylated oligonucleotide | Q9UBB5 | inhibition, % at 4.4 µM; in the data active = inhibition above about 13%
Target sequence (Q9UBB5 whole entry, looked up): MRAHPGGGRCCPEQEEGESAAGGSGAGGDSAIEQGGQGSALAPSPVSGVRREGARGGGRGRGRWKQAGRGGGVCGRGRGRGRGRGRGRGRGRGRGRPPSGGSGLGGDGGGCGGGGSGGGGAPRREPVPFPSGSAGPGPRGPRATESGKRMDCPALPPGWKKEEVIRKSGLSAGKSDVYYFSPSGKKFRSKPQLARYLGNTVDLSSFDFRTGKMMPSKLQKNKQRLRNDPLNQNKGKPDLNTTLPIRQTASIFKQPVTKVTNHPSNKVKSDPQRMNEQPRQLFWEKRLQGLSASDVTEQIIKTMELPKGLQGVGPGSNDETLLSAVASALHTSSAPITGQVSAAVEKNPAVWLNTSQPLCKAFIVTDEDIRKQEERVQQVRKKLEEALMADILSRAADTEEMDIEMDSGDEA
Neddyl inh conf – confirmation of human cullin neddylation inhibitors; shares compounds with Neddyl block; TR-FRET cullin neddylation biochemical assay; calls only at 25 µM; 1,800 compounds, 13% hits; AID 652217; in the data active = inhibition above about 40%;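 also: neddylation substrate is the cullin 1 ring ligase complex with SKP2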
Of the large screens only hits and unclear results are named; the others gave an inactive call (follow-up assays come after a bar, where shown); ! = a repeat was not active.

O=C1C2C3C=CC(C2C(=O)N1c1ccc(O)cc1)C1C2C(=O)N(c4ccc(O)cc4)C(=O)C2C31 (centres undefined)	none
O=C(O)c1ccc(/C=N/NC(=O)c2ccc(CN3c4cccc5cccc(c45)S3(=O)=O)cc2)cc1	Neddyl block active | Neddyl inh conf active
COC(=O)Nc1cc([N+](=O)[O-])ccc1OC	none
O=C(NC1(C(F)(F)F)NC(=O)N(c2ccc(F)c(Cl)c2)C1=O)c1ccncc1 (centres undefined)	none
CN(C)CCN(Cc1ccccc1)C(=O)C1CCN(c2ncnc3c2nc2n3CCCCC2)CC1	Neddyl block active | Neddyl inh conf inactive
c1csc(-c2nc3nc4ccccc4nc3n2Cc2ccc3c(c2)OCO3)c1	Neddyl block active | Neddyl inh conf inactive
O=C(COc1cccnc1[N+](=O)[O-])NCCc1ccc(Cl)cc1Cl	none
COc1ccc(OCC(=O)N/N=C/c2ccc(N(C)C)cc2)cc1	Neddyl block active | Neddyl inh conf active
CN(C)c1ccc(/C=N/N=C2/SC(CC(=O)O)C(=O)N2c2ccc(O)cc2)cc1 (centres undefined)	none (not shown: Neddyl block)
Cc1cccc2nc3ccccc3cc12	Neddyl block active
O=C1OCc2nc3cc4c(cc3c(-c3ccc(F)cc3)c21)OCO4	Neddyl block active | Neddyl inh conf inactive
Cc1cc(NC(=O)c2ccccc2NS(=O)(=O)c2c(C)c(C)cc(C)c2C)no1	none (not shown: Neddyl block)
COc1ccc2oc(C(=O)NCC(c3ccco3)N(C)C)c(C)c2c1 (centres undefined)	Neddyl block active
CCC(C)n1c(=O)c(C(=O)Nc2ccccc2S(N)(=O)=O)c(O)c2ccccc21 (centres undefined)	none
c1ccc(Cn2c(-c3ccccc3)nc3nc4ccccc4nc32)cc1	Neddyl block active | Neddyl inh conf inactive
CCCCc1c(O)n2c(nc3ccccc32)[nH]c1=O	Neddyl block active | Neddyl inh conf active
CCCS(=O)(=O)NC(=O)C1(C)CCCN(C(=O)c2ccccc2)C1 (centres undefined)	none (no result: UBC13 inh)
COc1ccc(NC(=O)CN(C)C(=O)/C=C/c2cn(-c3ccccc3)nc2-c2cccs2)cc1	Neddyl block active | Neddyl inh conf inactive
O=C(NC1CCCCC1)C(c1ccncc1)n1c(=O)c(-c2ccccc2)nc2ccccc21 (centres undefined)	Neddyl block active (no result: UBC13 inh) | Neddyl inh conf active
COC(OC)C1Nc2ccccc2C(=O)N1c1ccc(F)cc1 (centres undefined)	Neddyl block active
C=C(Cl)COc1ccc2c(CC)cc(=O)oc2c1	Neddyl block active | Neddyl inh conf inactive
C#CCOCCOCCOCCNc1nc(N2CCN(C(=O)Cn3cc(CCCCN)nn3)CC2)nc(N2CCN(C(=O)[C@H](C)n3cc(CCC(=O)O)nn3)CC2)n1	none (no result: UBC13 inh)
O=C(NC1CCN(S(=O)(=O)c2ccc(Cl)c(F)c2)CC1)c1cccnc1	none
CC(C)OC(=O)C(C#N)c1nc2ccccc2nc1N1CCCC1 (centres undefined)	Neddyl block active (no result: UHRF1 binding, MBD2 DNA inh) | Neddyl inh conf inactive
COc1ccc(NC(=O)C(c2ccncc2)n2c(=O)c(-c3ccccc3)nc3ccccc32)cc1 (centres undefined)	Neddyl block active (no result: UBC13 inh) | Neddyl inh conf inactive
COc1ccc(NC(=O)c2cccc(S(=O)(=O)N3CCN(c4ccccc4)CC3)c2)c(OC)c1	UHRF1 binding 22
COCCn1cnc2c(c1=O)c1nc3ccccc3nc1n2/N=C/c1cccc(OC)c1	UHRF1 binding 24.4
O=C(OCC(=O)N1CCCCC1)c1cccs1	none
COC(=O)C(C)Sc1ncnc2c1c(-c1ccccc1)cn2-c1ccc(OC)cc1 (centres undefined)	none
CCCN1CCS(=O)(=O)N(Cc2cn(CC(=O)OCC)nn2)C(C(=O)OC)C1 (centres undefined)	none (no result: UBC13 inh, Neddyl block)
Cn1c(NCCOc2ccccc2)nc2cc(-c3ccc(F)cc3)sc2c1=O	none (no result: UBC13 inh)
COc1c2c(cc3oc(C)cc(=O)c13)OC(C(C)(C)OC1OC(CO)C(O)C(O)C1O)C2 (centres undefined)	none
COc1ccc(O)c(C(=O)c2cnn(C(=O)c3cccc(N(C)C)c3)c2)c1	Neddyl block active | Neddyl inh conf inactive
C#CCOCCOCCOCCNc1nc(N2CCN(C(=O)[C@H](CCCCN)n3cc(CCC(=O)O)nn3)CC2)nc(N2CCN(C(=O)[C@H](Cc3ccc(O)cc3)n3cc(CCO)nn3)CC2)n1	none (no result: UBC13 inh)
Cc1occc1C(=O)N/N=C/C=C/c1ccc(N(C)C)cc1	Neddyl block active
OC1CCCN(Cc2c3ccccc3cc3ccccc23)C1 (centres undefined)	Neddyl block active | Neddyl inh conf active
COC(=O)C1=C(C)Nc2sc(C(N)=O)c(N)c2C1c1ccncc1 (centres undefined)	Neddyl block active | Neddyl inh conf inactive
O=C(O)CCC(=O)N(Cc1ccco1)C1CC(=O)N(c2ccccc2)C1=O (centres undefined)	none
CCC(=C(c1ccc(O)cc1)c1ccc(OCCN(C)C)cc1)c1ccccc1	none (no result: UBC13 inh)
COc1ccc(OC)c(/C=N/Nc2cc(C)nc(N3CCOCC3)n2)c1	Neddyl block active | Neddyl inh conf inactive
Clc1ccc2nc(-c3cccc(Br)c3)c(Cc3ccsc3)n2c1	none (no result: UBC13 inh)
O=[N+]([O-])c1ccc(NN=Cc2cccc(O)c2)nc1	none (no result: UBC13 inh)
CCC(C)NC(=O)CSc1nc2ccccc2c(=O)n1CCCC(=O)NCC1CCCO1 (centres undefined)	none
C=CCN1C(=O)C(CC(=O)O)S/C1=N/N=C/c1ccc(N(CC)CC)cc1 (centres undefined)	Neddyl block active | Neddyl inh conf active
COC(=O)c1ccc(Oc2nc(NC(C)C)nc(N(C)C)n2)cc1	none
COC(=O)c1cccc(CN2C(=O)SC(Nc3ccccc3)C2=O)c1 (centres undefined)	Neddyl block active | Neddyl inh conf inactive
COc1ccccc1N(C(=O)c1snc(C(N)=O)c1N)C(C(=O)NC1CCCC1)c1ccco1 (centres undefined)	Neddyl block active | Neddyl inh conf active
O=C(CSc1cccc2cccnc12)Nc1cc(C(=O)O)cc(C(=O)O)c1	Neddyl block active | Neddyl inh conf active
COc1ccc(CNC(=O)C(=O)NCC2CCCN2S(=O)(=O)c2ccccc2)cc1 (centres undefined)	none
O=C(N/N=C/c1ccccn1)c1cc(-c2cccc3ccccc23)n[nH]1	none
CCOc1c(C)cc(-c2ncccc2O)cc1C	Neddyl block active! | Neddyl inh conf inactive
NC(=O)c1cc2ccc(O)cc2oc1=Nc1ccccc1	Neddyl block active (no result: UBC13 inh) | Neddyl inh conf inactive
COc1ccc(C(=O)NC(=S)NNC(=O)[C@H]2C[C@@H]2c2ccccc2)cc1OC	Neddyl block active | Neddyl inh conf inactive
CN(C)c1ccc(NC(=O)Nc2cccc3ccccc23)cc1	none
CN1CCN(c2oc(-c3ccccc3F)nc2S(=O)(=O)c2ccc(Cl)cc2)CC1	none (no result: UHRF1 binding, MBD2 DNA inh)
Cc1cc(C(C)(C)C)ccc1OCCCCN1CCCC1	none
CCCCCNC(=O)C(c1ccncc1)n1c(=O)c(-c2ccccc2)nc2ccccc21 (centres undefined)	Neddyl block active (no result: UBC13 inh) | Neddyl inh conf inactive
O=C(c1ccco1)N1CCN(C(=O)c2cnn(-c3cccc(F)c3)c2C2CCNCC2)CC1	none
COc1cc(C(=O)N(C)C2CCCCC2)ccc1OC1CCN(C(C)=O)CC1	none
O=C(O)CCc1ncc(C(F)(F)F)cc1Cl	none
Cc1cc(SCC(=O)Nc2ccc(O)cc2)n2ncc(-c3ccccc3)c2n1	Neddyl block active | Neddyl inh conf inactive
